Reference: PubChem BioAssay AID504339 (National Center for Advancing Translational Sciences (NCATS), 2011)
Among all 390,000 compounds or so, about 17,000 (4.4%) were called active. Inconclusive results (about 8%) are left out. Calls come from the whole dose curve; as a rule, active = well fitted inhibition curve with a large enough effect; inconclusive = small, poorly fitted or top-dose-only effect; inactive = no such curve, though single readings can be large or run the other way. The sample as a whole holds a higher share of actives than the screen did.

Each compound was assayed against Lysine-specific demethylase 4A (Homo sapiens) (UniProt O75164) (assay: qHTS Assay for Inhibitors of JMJD2A-Tudor Domain). Settings: AlphaScreen JMJD2A-Tudor / H3K4me3 peptide binding; series mostly up to 114 µM; activity change, negative = inhibition: at the top concentration.
Chain of Lysine-specific demethylase 4A (Homo sapiens) (O75164 whole entry, looked up, the tested form may be a part): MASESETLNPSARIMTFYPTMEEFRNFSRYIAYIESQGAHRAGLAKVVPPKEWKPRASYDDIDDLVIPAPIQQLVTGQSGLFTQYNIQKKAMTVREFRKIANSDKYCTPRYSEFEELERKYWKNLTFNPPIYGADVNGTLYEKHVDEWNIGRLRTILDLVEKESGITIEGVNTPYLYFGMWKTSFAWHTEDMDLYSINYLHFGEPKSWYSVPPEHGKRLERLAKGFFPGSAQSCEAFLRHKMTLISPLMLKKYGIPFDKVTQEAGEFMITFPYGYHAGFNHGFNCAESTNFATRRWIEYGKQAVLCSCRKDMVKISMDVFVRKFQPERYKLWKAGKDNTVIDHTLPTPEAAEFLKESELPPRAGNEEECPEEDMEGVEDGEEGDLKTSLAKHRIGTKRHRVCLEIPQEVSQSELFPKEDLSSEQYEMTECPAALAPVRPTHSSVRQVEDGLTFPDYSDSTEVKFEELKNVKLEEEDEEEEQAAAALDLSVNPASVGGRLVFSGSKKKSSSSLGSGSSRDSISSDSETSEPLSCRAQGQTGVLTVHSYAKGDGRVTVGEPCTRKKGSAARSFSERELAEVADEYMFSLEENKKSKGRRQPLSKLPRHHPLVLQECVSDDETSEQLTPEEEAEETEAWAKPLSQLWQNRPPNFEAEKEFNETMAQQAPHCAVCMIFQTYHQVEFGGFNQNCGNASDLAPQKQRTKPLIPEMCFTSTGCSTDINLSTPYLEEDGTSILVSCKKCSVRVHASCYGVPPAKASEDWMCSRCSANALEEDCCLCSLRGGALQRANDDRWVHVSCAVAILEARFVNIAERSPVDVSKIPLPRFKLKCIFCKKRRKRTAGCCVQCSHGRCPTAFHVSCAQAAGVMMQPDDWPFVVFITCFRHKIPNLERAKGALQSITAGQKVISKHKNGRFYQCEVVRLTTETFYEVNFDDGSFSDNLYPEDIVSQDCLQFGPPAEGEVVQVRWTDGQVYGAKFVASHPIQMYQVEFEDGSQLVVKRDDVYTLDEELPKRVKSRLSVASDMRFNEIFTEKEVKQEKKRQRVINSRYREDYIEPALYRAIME
Description: JMJD2A is a jumonji-domain-containing lysine demethylase that uses Fe(II) together with 2-OG to effect oxidative demethylation of histones. Methylation is one of many […] modification that affect epigenetic transcription. […] It is proposed that the functions of JmjD2A binding to the histones, is to maintain marks after they are installed and to spread the modifications by […], establishing a self-propagating cycle for rapid methylation over a large area of chromatin. […] Thus, small molecule targeting of the JMJD2A-tudor domain interaction with its target methylhistone mark is expected to enable sophisticated experiments probing the fine regulatory pathways leading to selective demethylation of a given methyllysine locus based on the methylation state of adjacent histone marks. A quantitative high throughput AlphaScreen has been developed to identify small molecule inhibitors based on a protocol published by NCGC and SGC [4].
Although AlphaScreen has significant advantages with its utility in a variety of epigenetic target assays, the primary screening data provided in this deposition should be used with caution due to the prevalence of screening artifacts. The top compound concentration tested was high (>100uM) in this assay, which increases number of actives and potential artifacts. An AlphaScreen counterscreen is highly recommended to be run against any putative actives to eliminate non-specific artifacts. Alternatively, one can use other AlphaScreen assays in PubChem to filter out promiscuous hits.
[1] Lee, J. et al. Distinct binding modes specify the recognition of methylated histone H3K4 and H4K20 by JMJD2A-tudor. Nat Struct Mol Biol. 15(1); 109-11. 2008. PMID: 18084306
[2] Yasgar, et al. Compound Management for Quantitative High-Throughput Screening. JALA. 2008 Apr;13(2):79-89. PMID: 18496600
[3] Inglese, et al. Quantitative high-throughput screening: a titration-based approach that efficiently identifies biological activities in large chemical libraries. Proc Natl Acad Sci. 1;103(31):11473-8. 2006. PMID: 16864780
[4] Quinn et al. A homogeneous method for investigation of methyl-dependent protein-protein interactions in epigenetics. Nucleic Acids Res., 38(2):e11. 2010. PMID: […]
[5] Baell,Holloway. New substructure filters for removal of pan assay interference compounds (PAINS) from screening libraries and for their exclusion in bioassays. J Med Chem. 53(7):2719-40. 2010. PMID: 20131845
NIH Molecular Libraries Probe Production Network [MLPCN]
NIH Chemical Genomics Center [NCGC]
Structural Genomics Consortium (SGC)
To each well of a 1,536w plate, 2ul of JMJD2A-Tudor (final 100nM) and 1ul biotinylated histone peptide methylated at Lys4 [b-H3(1-18)K4me3] (final 50nM) were added in 1x PBS buffer, pH 7.4, containing 0.01% Tween-20, using a nanoliter dispenser. Formation of a protein-peptide complex proceeded at room temperature for 30 min. A Kalypsys pin-tool transferred 23nl of library compound solution in DMSO to each well. Following a 30 min incubation of the protein-peptide complex with compounds at room temperature, a mixture of 40 µg/mL each streptavidin-coated donor and nickel chelate acceptor AlphaScreen beads (final 10 µg/mL) was added in a 1ul dispense for a final volume of 4ul, followed by a brief centrifugation (1000 rpm, 1 min). Plates were incubated protected from the light for 20 min at room temperature. Microplates were then read on an EnVision multilabel plate reader using the 1,536 plate HTS AlphaScreen aperture (excitation time 80 ms, measurement time 240 ms).
% is set by controls: 0 for no effect and ±100 for the full control effect; potency is the fitted concentration of half-maximal effect.
Note: nearly all actives have a fitted effect of over 50% in size.

Activity change, negative = inhibition, inactive:
Cc1ccc(C)c(S(=O)(=O)c2nnn3c2nc(N2CCOCC2)c2sccc23)c1 4.4%
N#Cc1nc(Nc2cc(F)cc(Cl)c2)nc(NC2CCCC2)n1 -3.42%
CCCSc1ncc(Cl)c(C(=O)Nc2sc3c(c2C(=O)NCCOC)CCCC3)n1 -20.1%
CC(=O)c1ccccc1NC(=O)C1CC(=O)N(c2ccc3c(c2)OCCO3)C1 (stereo not given) -18.8%
CC(C)(C)c1ccc(C(=O)N2CCC(c3nc(-c4ccc(S(=O)(=O)N5CCCC5)cc4)no3)CC2)cc1 -27.7%
O=C(Nc1nnc(Cc2ccc(Cl)cc2)s1)c1cccnc1 -2.94%
C=CCOc1ccc(/C=C2/C(=O)ON=C2C)cc1OCC -5.42%
Cc1ccc(S(=O)(=O)N2CCCc3cc(NS(=O)(=O)c4cc(C)ccc4C)ccc32)cc1 -24.2%
Cc1nc2nc(SCC(=O)N(Cc3ccccc3)C(C)C)nn2c(C)c1Cc1ccccc1Cl -9.9%
Cc1nnc(SCC2=C(C(=O)O)N3C(=O)C(NC(=O)Cn4nc(C)c(Cl)c4C)C3SC2)s1 (stereo not given) -6.9%
O=C(Cn1c(=O)n(Cc2cccs2)c(=O)c2cccnc21)Nc1ccc(F)cc1 -9.09%
Cc1ccc2nc(-c3ccc(C)c(NC(=O)Cc4ccccc4)c3)oc2c1 -4.58%
COc1cccc(C(=O)NC2=NC(c3ccc(N(C)C)cc3)CC(=O)N2)c1 (stereo not given) -21.2%
O=C(NNC(=O)c1cccnc1)Nc1ccccc1 -1.69%
CC(C)(C)c1ccc(CN2C(=O)c3ccccc3S2(=O)=O)cc1 39.4%
C=CCn1c(COc2ccccc2C)nnc1SCC(=O)O -21.3%
N#C/C(=C\c1ccccc1F)c1nc2ccccc2c(=O)[nH]1 -15.7%
CCCC(=O)Nc1ccc(NC(=O)c2sc3ccccc3c2Cl)cc1 -8.17%
CCOc1ccccc1NC(=O)CN1CCCN(Cc2cccc(Cl)c2)S1(=O)=O -15.5%
N#C/C(=C/c1ccc(N2CCOCC2)o1)C(=O)N1CCOCC1 -31.8%
O=c1[nH]c2cc(Br)ccc2n2cccc12 0.336%
CC(C)c1ccc(Cn2c(COc3ccccc3)nc3ccccc32)cc1 38.1%
Cc1c(Cl)c([N+](=O)[O-])nn1Cc1ccc(C(=O)N/N=C\c2cc(Cl)ccc2O)o1 -25.2% [at 57.1 µM]
CC1CC(C)CN(c2oc(-c3ccc(OCc4ccc(Cl)cc4)cc3)nc2C#N)C1 (stereo not given) -19.2% [at 57.1 µM]
Cc1ccc(NC(=O)Cn2c(=O)n(-c3ccccc3)c(=O)c3c4c(sc32)CCCC4)cc1 -2.39%
O=C(N/N=C/c1cccc(OC(=O)c2ccc([N+](=O)[O-])cc2)c1)c1cccnc1 -9.12%
C=CCn1c(COc2cccc3cccnc23)nnc1SCC(=O)OC -7.94%
CCOc1cccc(CC(=O)N2CCc3c([nH]c4ccccc34)C2c2ccc(OC)cc2)c1OCC (stereo not given) -31.5%
C(=N/N1CCN(c2ccccc2)CC1)/c1cccs1 -28.8%
C/C=C/c1ccc(OCC(=O)NNC(=O)CN(C)S(=O)(=O)c2ccc(C)cc2)c(OC)c1 -24.8%
O=C(CSc1nnnn1C1CCCC1)N1CCCCC1 2.05%
O=C(NC1CC(=O)N(c2ccc(F)cc2)C1)c1ccc(S(=O)(=O)N2CCCC2)cc1 (stereo not given) -5.52%
CCOC(=O)c1ccc(-c2ccc(/C=C(\C#N)C(=O)Nc3ccc(C)cc3)o2)cc1 -26.2%
COc1ccc(CNC(=O)CSCc2nc(-c3ccccc3F)oc2C)cc1 -6.4%
O=C(NCCc1ccc(Cl)cc1)c1ccc2nc(CCc3ccccc3)oc2c1 -6.71%
COc1ccc(CN2CCC(=O)c3ccccc3S2(=O)=O)cc1 -16.6%
O=C(NCCc1ccccc1)C(=O)NCC(c1ccco1)S(=O)(=O)c1ccccc1 (stereo not given) -9.42%
COc1ccc(N(CC(=O)NCCc2ccc(Cl)cc2)S(=O)(=O)c2c(C)nn(C)c2C)cc1 -6.67%
Cc1ccc(NC(=O)C(=O)NCC(c2cccnc2)N2CCOCC2)cc1 (stereo not given) -0.987%
COc1cc(C(CC(=O)NCCC(C)C)N2Cc3ccccc3C2=O)cc(OC)c1OC (stereo not given) 3.79%
CC(=O)Nc1cccc(NC(=O)CSc2cn(CC(=O)N3CCCC3)c3ccccc23)c1 -5.86%
COc1ccc(-c2nnc(SCC(=O)NC3CCCCC3)o2)cc1OC -0.704%
COc1cc(N2C(=O)CSC2=S)cc(OC)c1OC -5.37%
O=C(CSCc1cnn(-c2ccccc2)c1-n1cccc1)NCc1ccc(Cl)cc1 -6.62%
CN1CCN(c2ccc(S(=O)(=O)N3CCOCC3)cc2NC(=O)CCc2ccccc2)CC1 -9.18%
COc1cccc(C(=O)NC2(C(F)(F)F)C(=O)Nc3c2c(=O)[nH]c(=O)n3-c2ccc(C)cc2)c1 (stereo not given) -7.22%
CCCSc1ncccc1C(=O)O -11%
Cc1cc(C)cc(OCC(=O)Nc2c(C(=O)c3ccccc3)oc3ccccc23)c1 12.7%
CCOC(=O)c1c(C)oc2ccc(N(C(=O)c3ccncc3)S(=O)(=O)c3ccc(CC)cc3)cc12 -29.1%
C=CCn1c(CCc2ccc(OC(C)C)cc2)n[nH]c1=S -56.8%
COc1ccc(NC(=O)Cn2c(=O)n(Cc3ccc(C(=O)NCc4ccccc4Cl)cc3)c(=O)c3ccccc32)cc1 -7.88%
Cc1cc2nn(-c3ccc(Cl)cc3)nc2cc1NC(=O)C(C)C -3.59%
CCOc1ccc(-n2nc3ccc(NC(=O)c4ccc(OC)c(Cl)c4)cc3n2)cc1 -16.8%
CCC1CN(S(=O)(=O)c2cc(-c3cc(C)no3)ccc2C)c2cc(C)ccc2O1 (stereo not given) -13.3%
Cc1[nH]n(-c2ccc([N+](=O)[O-])cc2)c(=O)c1C=NCCN1CCN(C(=O)c2ccccc2F)CC1 -10.6%
COc1cccc(CNC(=O)Cc2csc3nc(-c4ccccc4)cn23)c1 -22.7%
O=C(COC(=O)c1ccccc1)c1ccc2c(c1)OCCO2 2.03%
Cc1cc(C)c2oc(-c3cccc(NC(=O)c4cccc(F)c4)c3C)nc2c1 -10.8%
Cn1c(-c2sccc2OCc2cccc(C(F)(F)F)c2)n[nH]c1=S -12% [at 11.4 µM]
COn1c(=O)c(=O)n(OC)c2ccccc21 -17.5%
CC1CCC(NC(=O)CNC(=O)c2ccc3ccccc3c2)CC1 (stereo not given) -9.59%
O=C(NCCCc1ccccc1)C(=O)NCC1OCCN1S(=O)(=O)c1ccccc1 (stereo not given) -7.53%
COCCCn1c(SCC(=O)Nc2ccccc2)nnc1-c1ccncc1 -24.6%
COc1cccc(C(=O)N(Cc2cccc(Cl)c2)Cc2ccco2)c1 -9.03%
OCCNc1nc2ccccc2n1-c1ncnc2sc3c(c12)CCC3 -15.2%
CCOc1ccc(CNCc2c(C(=O)O)c(C)n(Cc3cccc(OC)c3)c2C)cc1OC -26.2%
CC(Sc1nnc2c(n1)C1CCC2(C)C1(C)C)C(=O)Nc1ccccc1 (stereo not given) -11.3%
CCOCCCNC(=O)c1c(NC(=O)c2nc(SC)ncc2Cl)sc2c1CCCC2 -9.72%
CCCCOC(=O)/C(C#N)=C/c1ccc(-c2cccc(C(F)(F)F)c2)o1 -25.2%
CCn1c(COc2c(C)cccc2C)nnc1SCc1nc2ccccc2c(=O)[nH]1 -14.1%
COc1ccc(CNC(=O)CSc2n[nH]c(N)n2)cc1OC -7.77%
CCOc1ncccc1C(=O)NNC(=O)c1cccc(S(=O)(=O)Nc2ccccc2OC)c1 -5.52%
CC(=O)c1ccc(NS(=O)(=O)c2ccc(-c3cc(C)no3)s2)cc1 -20.1%
Cc1cc(Nc2ccc(N3CCOCC3)cc2)c2cccc(C)c2n1 -25.5%
COc1ccc(-c2cc(NCc3ccc(F)cc3)n3cnnc3n2)cc1 -35.8%
Cc1ccc2onc(CC(=O)N3CCN(c4ccc(Cl)cc4)CC3)c2c1 -19.7%
C=CCc1ccc(OCC(O)CN2CCN(Cc3ccccc3)CC2)c(OC)c1 (stereo not given) -8.7%
Cc1cc(Br)ccc1NC(=S)NC1CCCC1 -10.3%
Cc1cn(C)c(CC(=O)NCc2ccc(Cl)cc2)c1C(=O)O -24.7%
COc1ccc2c(CNCCc3ccccc3C)c(C(=O)O)n(Cc3ccccc3C)c2c1 -8.42%
COc1ccc(-c2nc3ccccc3s2)cc1NC(=O)COc1ccccc1C -1.12%
COc1cccc(NC(=O)Cn2c(=O)cc(C)c3c(C)nn(-c4cccc(F)c4)c32)c1 -6%
COc1ccc(Cn2ccn(CC(=O)Nc3cc(C)ccc3C)c(=O)c2=O)cc1 -11.5%

Potency, active:
CN(C)c1ccc(CSc2ccccc2)cc1 20 µM
O=C(Oc1ccc([N+](=O)[O-])cc1)c1ccc2ccccc2n1 28.2 µM
NC(=O)C1CCN(Cc2nc3c(Br)cc(Br)cc3c(=O)[nH]2)CC1 3.16 µM
c1ccc2cc(OCCN3CCCC3)ccc2c1 7.94 µM
Cc1ccc(N=C2NC(=O)/C(=C/C=C/c3ccco3)S2)cc1C 39.8 µM
O=C1C(Cl)=C(Oc2ccccc2)C(=O)c2ccccc21 1 µM
Cc1ccccc1NC(=O)CSC(=O)c1ccccc1 89.1 µM
CC(C(=O)NC1CCS(=O)(=O)C1)N1C(=O)/C(=C/c2ccc(Cl)cc2)SC1=S (stereo not given) 56.2 µM
N#C/C(=C(\O)CCl)c1nnc2n1CCCCC2 35.5 µM
COc1ccc(NC(=O)C2C3C=CC(C3)C2C(=O)NCc2ccccn2)c(OC)c1 (stereo not given) 50.1 µM
CCc1ccc(S(=O)(=O)N/N=C\c2ccc([N+](=O)[O-])o2)cc1 50.1 µM
N#C/C(=C\C1=C(N2CCOCC2)C(=C\c2ccccc2)/CC1)C(=O)Nc1ccccc1F 4.47 µM
COc1ccc(C2Sc3ccccc3NC3=C2C(=O)c2ccccc23)c(OC)c1OC (stereo not given) 14.1 µM
O=C1c2cccc3cccc(c23)C(=O)N1CCCCCc1n[nH]c(=S)o1 89.1 µM
Cc1ccc(S(=O)(=O)NCCC(c2ccccc2)c2ccccc2)cc1C(=O)O 79.4 µM
COc1ccc(N2CCN(C(=O)CSCc3nc(-c4ccccc4Cl)oc3C)CC2)cc1 50.1 µM
O=c1[nH]n2c(=O)c3c([nH]c2c1N=Nc1ccccc1)CCC3 50.1 µM
CC(C)=CCCC1(C)C=Cc2c(ccc3c2[nH]c2cc(O)c(C)cc23)O1 (stereo not given) 44.7 µM
Oc1c(CN2CCOCC2)ccc(CN2CCOCC2)c1O 3.55 µM
O=C1Nc2cc(C(=O)N3CCN(c4ccc(F)cc4)CC3)ccc2NC1CSCc1cccc(F)c1 (stereo not given) 20 µM
COc1ccc(-c2cc(=O)c3c(O)cc(O[C@@H]4O[C@H](CO[C@@H]5O[C@@H](C)[C@H](O)[C@@H](O)[C@H]5O)[C@@H](O)[C@H](O)[C@H]4O)cc3o2)cc1O 20 µM
COc1cccc2c1C(=O)c1c(O)c3c(c(O)c1C2=O)CC(O)(C(C)=NNC(=O)c1ccc(Cl)c(Cl)c1)CC3OC1CC(N)C(O)C(C)O1 (stereo not given) 50.1 µM
